# Test results: PubChem BioAssay (NCATS)
# Inconclusive results are not listed. Entries that show only a call come without a potency. Activity calls are given as the source filed them. Unless noted, calls come from the whole dose curve; as a rule, active = well fitted curve in the direction sought with a large enough effect; inconclusive = small, poorly fitted or top-dose-only effect, or another doubt; inactive = no such curve, though single readings can be large; an effect the other way counts as inactive or inconclusive.
# Experiments:
# [1] = qHTS assay for measurement of the activity of small molecule inhibitors on Zika virus induced Caspase-3 activity in human iPSC derived neural progenitor cells (hNPCs) (AID 1224857); note: nearly all actives have a fitted effect of over 65% in size; note: potency is the fitted concentration of half-maximal effect
# Procedure, shortened: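 Zika virus (2 FFU/cell) infection of human iPSC-derived NPCs, 6 h, following 1 h compound preincubation. Read-out: Caspase-Glo 3/7 luminescence.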
# [2] = qHTS assay for measurement of the activity of small molecule inhibitors on Zika virus induced Caspase-3 activity in human astrocytoma cells (AID 1224859); note: potency is the fitted concentration of half-maximal effect
# Procedure, shortened: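 Caspase activation in ZIKV-infected SNB-19 cells (2 FFU/cell, 6 h) measured by Caspase-Glo 3/7 luminescence after 30 min RT; compound pre-incubated 1 h; normalised to uninfected and infected controls.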
# [3] = qHTS Screen of the MIPE 4.0 Collection Against Ewings Sarcoma (TC71) (AID 1259253); note: nearly all actives have a fitted effect of over 40% in size; note: potency is the fitted concentration of half-maximal effect
# Procedure, shortened: (§1)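 Here, cells in 5% FBS RPMI were exposed for two days (48 h) to compound dilutions added four hours after plating. ATP-based CellTiter-Glo luminescence measured viability, normalized to vehicle and no-cell blanks.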
# [4] = qHTS Screen of the MIPE 4.0 Collection Against Ewings Sarcoma (EW8) (AID 1259255); note: nearly all actives have a fitted effect of over 35% in size; note: potency is the fitted concentration of half-maximal effect
# Procedure, shortened: as §1
# [5] = Identifying Small Molecule Inhibitors of Pancreatic Cancer Stem Cells (SN12C, Adherent) (AID 1259358);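 note: potency is the fitted concentration of half-maximal effect; cell survival measured after 48 h of compound exposure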
# Procedure, shortened: (§2)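 Luminescent ATP readout (CellTiter-Glo) quantifies surviving cells after a 48 h drug incubation. Normalization uses DMSO wells as no inhibition and media-only wells as full inhibition; bortezomib served as positive control.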
# [6] = Identifying Small Molecule Inhibitors of Pancreatic Cancer Stem Cells (A278, Adherent) (AID 1259361); note: nearly all actives have a fitted effect of over 35% in size
# Procedure, shortened: as §2
# [7] = Identifying Small Molecule Inhibitors of Pancreatic Cancer Stem Cells (Panc1, Adherent) (AID 1259362); conditions: Potency: viability; note: potency is the fitted concentration of half-maximal effect
# Procedure, shortened: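 Cytotoxicity read by CellTiter-Glo luminescence after 48 h compound exposure at 37C; percent activity scaled between DMSO-treated cells and cell-free wells. Spheroid formats used cells pre-formed 14 days in stem cell media on hydrogel.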
# [8] = P-glycoprotein substrates identified in KB-8-5-11 adenocarcinoma cell line, qHTS therapeutic library screen (AID 1346987); note: nearly all actives have a fitted effect of over 65% in size; note: potency is the fitted concentration of half-maximal effect
# Procedure, shortened: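 Compounds are pinned in dose-response onto KB-8-5-11 cells (500 cells/well, colchicine-free medium) and left 72 h at 37 degree C. CellTiter-Glo luminescence then yields AC50 values.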
# [9] = qHTS Screen of the MIPE 4.0 Collection Against Ewings Sarcoma (TC32) (AID 1259256); note: nearly all actives have a fitted effect of over 45% in size; note: potency is the fitted concentration of half-maximal effect
# Procedure, shortened: as §1
# [10] = NS1 protein of Zika virus - qHTS assay to identify small molecule inhibitors in human HEK 293 cells (AID 1347053); note: nearly all actives have a fitted effect of over 55% in size; note: potency is the fitted concentration of half-maximal effect
# Procedure, shortened: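 Readout was TR-FRET using paired anti-NS1 antibodies after 24 h infection of HEK 293 cells with ZIKV MR766 (MOI = 0.5). Compound preceded virus by 1 h; reduced signal reflects lower NS1 expression.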
# [11] = P-glycoprotein substrates identified in KB-3-1 adenocarcinoma cell line, qHTS therapeutic library screen (AID 1346986); note: nearly all actives have a fitted effect of over 60% in size;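 note: potency is the fitted concentration of half-maximal effect; potency is for cytotoxicity meaning loss of cell viability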
# Procedure, shortened: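 72 h cell-killing screen, 500 cells/well, CellTiter-Glo luminescence. Paired lines KB-3-1/KB-8-5-11; P-gp dependence checked by tariquidar co-treatment and HEK-293 MDR-19 versus empty-vector cells.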
# [12] = qHTS assay to identify small molecule inhibitors of chordoma cells - UCH-1 (AID 1259355); note: nearly all actives have a fitted effect of over 55% in size
# Procedure, shortened: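 A 48hr growth-inhibition format: each drug tested at 15 concentrations together with added auranofin, camptothecin, doxorubicin, rubitecan and topotecan, with cell viability quantified as CellTiter-Glo luminescence.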
# [13] = qHTS assay to identify small molecule inhibitors of chordoma cells - UCH-2 (AID 1259356); note: series mostly up to about 46 µM
# [14] = Natriuretic polypeptide receptor (hNpr1) antagonism - Pilot counterscreen GloSensor control cell line (AID 1347045; calls by dose curve; note: series mostly up to about 38 µM)
# Procedure, shortened: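 Control counterscreen: luciferase cGMP-biosensor HEK293 cells (no Npr1) received compound for 30 min at room temperature after GloSensor substrate loading. Luminescence was measured before and 20 min after soluble guanylyl cyclase activation by 50 uM nitroprusside.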
# [15] = target: Atrial natriuretic peptide receptor 2 (Homo sapiens) (UniProt P20594); experiment: Natriuretic polypeptide receptor (hNpr2) antagonism - Pilot subtype selectivity assay (AID 1347050; calls by dose curve)
# Procedure, shortened: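 Read-out: GloSensor luminescence (CCD imager), baseline vs post-stimulation. HEK293 cells expressing hNpr2; compounds pre-incubated 30-50 min at ambient temperature; hNppC 1 nM final, 20 min.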
# Chain of Atrial natriuretic peptide receptor 2 (Homo sapiens) (P20594 whole entry, looked up): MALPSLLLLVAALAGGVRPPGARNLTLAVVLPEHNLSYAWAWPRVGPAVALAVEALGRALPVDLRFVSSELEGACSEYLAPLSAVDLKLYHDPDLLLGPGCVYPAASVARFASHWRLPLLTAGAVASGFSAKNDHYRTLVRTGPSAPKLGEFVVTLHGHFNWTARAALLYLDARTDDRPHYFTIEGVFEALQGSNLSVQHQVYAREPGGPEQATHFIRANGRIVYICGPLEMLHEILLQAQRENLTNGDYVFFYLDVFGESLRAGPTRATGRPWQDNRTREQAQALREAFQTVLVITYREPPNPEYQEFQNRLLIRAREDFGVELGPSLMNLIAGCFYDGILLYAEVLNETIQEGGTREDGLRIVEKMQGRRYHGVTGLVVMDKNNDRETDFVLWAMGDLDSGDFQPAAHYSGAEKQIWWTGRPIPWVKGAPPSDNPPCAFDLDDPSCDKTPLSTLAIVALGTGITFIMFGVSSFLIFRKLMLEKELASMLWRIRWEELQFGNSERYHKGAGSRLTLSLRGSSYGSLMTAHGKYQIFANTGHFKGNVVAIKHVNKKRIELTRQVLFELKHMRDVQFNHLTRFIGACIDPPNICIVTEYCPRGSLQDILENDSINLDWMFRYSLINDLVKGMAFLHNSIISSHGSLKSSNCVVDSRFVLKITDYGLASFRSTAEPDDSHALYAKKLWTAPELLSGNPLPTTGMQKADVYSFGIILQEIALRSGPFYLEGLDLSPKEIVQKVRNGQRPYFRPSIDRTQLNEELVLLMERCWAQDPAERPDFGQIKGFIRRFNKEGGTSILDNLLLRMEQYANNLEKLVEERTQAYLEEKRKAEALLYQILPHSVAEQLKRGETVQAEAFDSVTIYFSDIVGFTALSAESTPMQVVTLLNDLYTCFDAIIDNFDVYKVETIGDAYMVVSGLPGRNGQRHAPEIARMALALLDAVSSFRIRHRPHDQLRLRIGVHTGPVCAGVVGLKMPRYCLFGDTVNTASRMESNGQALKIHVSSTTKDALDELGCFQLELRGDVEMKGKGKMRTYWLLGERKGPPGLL
smiles,measurement,setting,value
C=CCON=C(C[C@H]1O[C@@H]2O[C@]3(C)CC[C@@H]4[C@H](C)CC[C@@H]([C@H]1C)[C@@]24OO3)[C@H]1O[C@@H]2O[C@]3(C)CC[C@H]4[C@H](C)CC[C@@H]([C@@H]1C)[C@@]24OO3,Potency,[1],inactive
same,Potency,[2],inactive
same,Potency,[3],418 nM (active)
same,Potency,[4],296 nM (active)
same,Potency,[5],93.5 nM (active)
same,IC50 (viability decrease),[6],52.6 nM (active)
same,Potency,[7],66.2 nM (active)
same,Potency,[8],16600 nM (active)
CC(=O)OCC1=C(C(=O)O)N2C(=O)[C@@H](N)[C@@H]2SC1,Potency,[1],inactive
same,Potency,[2],inactive
same,Potency,[3],inactive
same,Potency,[4],inactive
same,Potency,[9],inactive
same,Potency,[8],inactive
same,Potency,[10],inactive
O=C1C=CC[C@@H]2[C@H]3CCCN4CCC[C@@H](CN12)[C@@H]34,Potency,[1],4690 nM (active)
same,Potency,[2],3320 nM (active)
same,Potency,[9],16600 nM (active)
same,Potency,[8],inactive
same,Potency,[10],inactive
O=S(=O)(F)Cc1ccccc1,Potency,[1],inactive
same,Potency,[2],inactive
same,Potency,[3],inactive
same,Potency,[8],inactive
same,Potency,[10],inactive
CCCCCC[C@H]1C(=O)O[C@H](C)[C@H](NC(=O)c2cccc(NC=O)c2O)C(=O)O[C@@H](C)[C@@H]1OC(=O)CC(C)C,Potency,[1],inactive
same,Potency,[2],inactive
same,Potency,[4],105 nM (active)
same,Potency,[9],83.3 nM (active)
same,Potency,[10],2960 nM (active)
CC(C)(O)C(=O)Nc1ccc([N+](=O)[O-])c(C(F)(F)F)c1,Potency,[1],inactive
same,Potency,[2],inactive
same,Potency,[3],23500 nM (active)
same,Potency,[9],23500 nM (active)
same,Potency,[8],inactive
same,Potency,[10],inactive
CC(O)=C(C#N)C(=O)Nc1cc(Br)ccc1Br,Potency,[1],inactive
same,Potency,[2],inactive
same,Potency,[3],23500 nM (active)
same,Potency,[9],20900 nM (active)
same,Potency,[11],inactive
same,Potency,[8],inactive
same,Potency,[10],inactive
CC(N[C@H]1C[C@H]1c1ccccc1)c1ccc2c(c1)OCCO2 (stereo partly drawn),Potency,[1],inactive
same,Potency,[2],inactive
same,Potency,[4],inactive
same,Potency,[8],inactive
same,Potency,[10],inactive
C[C@]12COC(=O)C[C@@H]1CC[C@@H]1[C@H]2CC[C@@]2(C)[C@H]1CC[C@]2(C)O,Potency,[1],inactive
same,Potency,[2],inactive
same,Potency,[4],inactive
same,Potency,[9],inactive
same,Potency,[8],inactive
same,Potency,[10],inactive
CCOP(=O)(OCC)C(C)NC(=O)N(CCCl)N=O (stereo not drawn),Potency,[1],inactive
same,Potency,[2],inactive
same,Potency,[3],inactive
same,Potency,[4],inactive
same,Potency,[9],inactive
same,Potency,[8],inactive
same,Potency,[10],inactive
C[C@H]1CCCC=CC2C[C@H](O)C[C@@H]2[C@H](O)C=CC(=O)O1 (stereo partly drawn),Potency,[1],inactive
same,Potency,[2],inactive
same,Potency,[3],inactive
same,Potency,[4],inactive
same,Potency,[9],inactive
same,Potency,[8],1 nM (active)
same,Potency,[10],inactive
CCc1c(C(=O)C(N)=O)c2c(OCC(=O)O)cccc2n1Cc1ccccc1,Potency,[1],inactive
same,Potency,[2],inactive
same,Potency,[3],20900 nM (active)
same,Potency,[11],inactive
same,Potency,[8],inactive
same,Potency,[10],inactive
CC(C)(C)c1cc(C=C(C#N)C#N)cc(Br)c1O,Potency,[1],inactive
same,Potency,[2],inactive
same,Potency,[9],26400 nM (active)
same,Potency,[11],20600 nM (active)
CC(C)[C@H]1C(=O)N[C@H](CO)Cc2c[nH]c3cccc(c23)N1C,Potency,[1],23500 nM (active)
same,Potency,[2],inactive
same,Potency,[3],inactive
same,Potency,[4],inactive
same,Potency,[9],166 nM (active)
same,Potency,[8],inactive
same,Potency,[10],inactive
CC[C@H]1C=CC=CC[C@@H](C)[C@H](O)[C@@](C)(O)C(=O)[C@@H](C)[C@H](O)[C@@H](C)C(=O)[C@@H](C)[C@H](O)[C@@H](C)C=CC(=O)O[C@@H]2[C@@H](C)[C@H](CC1)O[C@]1(CC[C@H](C)[C@H](C[C@@H](C)O)O1)[C@H]2C,Potency,[1],inactive
same,Potency,[2],inactive
same,Potency,[3],11.8 nM (active)
same,Potency,[4],4690 nM (active)
same,Potency,[8],1050 nM (active)
same,Potency,[10],18700 nM (active)
O=C(O)C(Cl)Cl,Potency,[1],inactive
same,Potency,[2],inactive
same,Potency,[12],inactive
same,Potency,[13],inactive
same,Potency,[11],inactive
same,Potency,[8],inactive
same,Potency,[10],inactive
CO[C@H]1CCC(O[C@H]2C[C@H]([C@]3(C)CC[C@]4(C[C@H](O)[C@@H](C)[C@@H]([C@@H](C)C=C(C)C(=O)[C@H](C)C[C@H](C)C(=O)O)O4)O3)O[C@]3(O[C@@H]([C@H]4O[C@@](O)(CO)[C@H](C)C[C@H]4C)C[C@H]3C)[C@H]2C)O[C@H]1C (stereo partly drawn),Potency,[1],inactive
same,Potency,[2],inactive
same,Potency,[3],332 nM (active)
same,Potency,[4],372 nM (active)
same,Potency,[9],418 nM (active)
same,Potency,[10],743 nM (active)
O=C(N[C@H]1CN2CCC1CC2)c1ccc(Cl)cc1,Potency,[1],inactive
same,Potency,[2],inactive
same,Potency,[3],18700 nM (active)
same,Potency,[9],14800 nM (active)
same,Potency,[11],inactive
same,Potency,[8],inactive
same,Potency,[14],inactive
same,Potency,[15],inactive
same,Potency,[10],inactive
C1=C2CCCN[C@H]2[C@@H]2C[C@H]1[C@@H]1CCCCN1C2,Potency,[1],inactive
same,Potency,[2],inactive
same,Potency,[3],inactive
same,Potency,[4],inactive
same,Potency,[9],inactive
same,Potency,[8],inactive
same,Potency,[10],inactive
C[C@](O)(COc1ccc(C#N)cc1)C(=O)Nc1ccc(C#N)c(C(F)(F)F)c1,Potency,[1],inactive
same,Potency,[2],inactive
same,Potency,[4],inactive
same,Potency,[9],inactive
same,Potency,[8],inactive
same,Potency,[10],inactive
Cc1c(N)nc([C@H](CC(N)=O)NC[C@@H](N)C(N)=O)nc1C(=O)N[C@H](C(=O)N[C@@H](C)[C@H](O)[C@@H](C)C(=O)N[C@@H](C(=O)NCCc1nc(-c2nc(C(=O)NCCC[S+](C)C)cs2)cs1)[C@@H](C)O)C(O[C@H]1O[C@H](CO)[C@H](O)[C@@H](O)[C@@H]1O[C@H]1O[C@H](CO)[C@@H](O)[C@H](OC(N)=O)[C@H]1O)c1cnc[nH]1 (stereo partly drawn),Potency,[1],inactive
same,Potency,[2],inactive
same,Potency,[3],526 nM (active)
same,Potency,[4],264 nM (active)
same,Potency,[9],418 nM (active)
same,Potency,[10],2960 nM (active)
CCOC(=O)Nc1ccc(NCc2ccc(F)cc2)cc1N,Potency,[1],inactive
same,Potency,[2],inactive
same,Potency,[3],29600 nM (active)
same,Potency,[9],20900 nM (active)
same,Potency,[8],inactive
same,Potency,[10],inactive
